# The supplement of paper PMC6992640
# Test system: WHIM2 (cells of a triple-negative basal-like breast cancer xenograft)
# Assay: cell viability of combination (% of vehicle); higher = less cytotoxic
# Conditions: 1 µM; 72 h; partner dose: 10 nM
# Method: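 PDX cells were treated for 72 h with each drug at 1 µM plus afatinib (10 nM; 1 µM for WHIM30). Luciferase viability is expressed as percent of vehicle.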
row,SMILES,cell viability of combination
1,O=C(NC1CCN(CCCCC2(C(=O)NCC(F)(F)F)c3ccccc3-c3ccccc32)CC1)c1ccccc1-c1ccc(C(F)(F)F)cc1 [Lomitapide] + CN(C)C/C=C/C(=O)Nc1cc2c(Nc3ccc(F)c(Cl)c3)ncnc2cc1O[C@H]1CCOC1 [Afatinib],27.4
2,Cl.OC(c1cc(C(F)(F)F)nc2c(C(F)(F)F)cccc12)C1CCCCN1 (configuration not stated) [Mefloquine hydrochloride] + CN(C)C/C=C/C(=O)Nc1cc2c(Nc3ccc(F)c(Cl)c3)ncnc2cc1O[C@H]1CCOC1 [Afatinib],55.9
3,CCCCCCCCOc1ccccc1C(=O)Nc1ccc(C(=O)OCC[N+](C)(CC)CC)cc1.[Br-] [Otilonium Bromide] + CN(C)C/C=C/C(=O)Nc1cc2c(Nc3ccc(F)c(Cl)c3)ncnc2cc1O[C@H]1CCOC1 [Afatinib],53.9
4,Cl.O.O=C1Cc2cc(CCN3CCN(c4nsc5ccccc45)CC3)c(Cl)cc2N1 [Ziprasidone hydrochloride monohydrate] + CN(C)C/C=C/C(=O)Nc1cc2c(Nc3ccc(F)c(Cl)c3)ncnc2cc1O[C@H]1CCOC1 [Afatinib],45.2
5,CSc1ccc2c(c1)N(CCC1CCCCN1C)c1ccccc1S2.Cl (configuration not stated) [Thioridazine HCl] + CN(C)C/C=C/C(=O)Nc1cc2c(Nc3ccc(F)c(Cl)c3)ncnc2cc1O[C@H]1CCOC1 [Afatinib],47.4
6,CN(C(=O)CN(CCO)CC(=O)N(C)C(C)(C)Cc1ccccc1)C(C)(C)Cc1ccccc1 [Oxethazaine] + CN(C)C/C=C/C(=O)Nc1cc2c(Nc3ccc(F)c(Cl)c3)ncnc2cc1O[C@H]1CCOC1 [Afatinib],41.4
7,C=CC(=O)Nc1cc(Nc2nccc(-c3cn(C)c4ccccc34)n2)c(OC)cc1N(C)CCN(C)C + CN(C)C/C=C/C(=O)Nc1cc2c(Nc3ccc(F)c(Cl)c3)ncnc2cc1O[C@H]1CCOC1 [Afatinib],34.9
8,CC1=CC(=O)c2ccccc2C1=O [Menadione] + CN(C)C/C=C/C(=O)Nc1cc2c(Nc3ccc(F)c(Cl)c3)ncnc2cc1O[C@H]1CCOC1 [Afatinib],50.2
9,COc1cc2nccc(Oc3ccc(NC(=O)Nc4cc(C)on4)c(Cl)c3)c2cc1OC [Tivozanib (AV-951)] + CN(C)C/C=C/C(=O)Nc1cc2c(Nc3ccc(F)c(Cl)c3)ncnc2cc1O[C@H]1CCOC1 [Afatinib],39.8
10,CC(C)COc1ccc(CNC(=O)N(Cc2ccc(F)cc2)C2CCN(C)CC2)cc1 [Pimavanserin] + CN(C)C/C=C/C(=O)Nc1cc2c(Nc3ccc(F)c(Cl)c3)ncnc2cc1O[C@H]1CCOC1 [Afatinib],50.8
11,C1=C\COCc2cc(ccc2OCCN2CCCC2)Nc2nccc(n2)-c2cccc(c2)COC/1 [Pacritinib] + CN(C)C/C=C/C(=O)Nc1cc2c(Nc3ccc(F)c(Cl)c3)ncnc2cc1O[C@H]1CCOC1 [Afatinib],38.8
12,Cc1cn(-c2cc(NC(=O)c3ccc(C)c(Nc4nccc(-c5cccnc5)n4)c3)cc(C(F)(F)F)c2)cn1 [Nilotinib(AMN-107)] + CN(C)C/C=C/C(=O)Nc1cc2c(Nc3ccc(F)c(Cl)c3)ncnc2cc1O[C@H]1CCOC1 [Afatinib],63.2
13,CCCCCCCCCCCC1=C(O)C(=O)C=C(O)C1=O [Embelin] + CN(C)C/C=C/C(=O)Nc1cc2c(Nc3ccc(F)c(Cl)c3)ncnc2cc1O[C@H]1CCOC1 [Afatinib],42.9
14,Clc1ccc(C(Cn2ccnc2)OCc2ccc(Sc3ccccc3)cc2)c(Cl)c1.O=[N+]([O-])O (configuration not stated) [Fenticonazole Nitrate] + CN(C)C/C=C/C(=O)Nc1cc2c(Nc3ccc(F)c(Cl)c3)ncnc2cc1O[C@H]1CCOC1 [Afatinib],49.9
15,Cc1nc(Nc2ncc(C(=O)Nc3c(C)cccc3Cl)s2)cc(N2CCN(CCO)CC2)n1 + CN(C)C/C=C/C(=O)Nc1cc2c(Nc3ccc(F)c(Cl)c3)ncnc2cc1O[C@H]1CCOC1 [Afatinib],30.8
16,CCCCc1oc2ccc(NS(C)(=O)=O)cc2c1C(=O)c1ccc(OCCCN(CCCC)CCCC)cc1.Cl [Dronedarone HCl] + CN(C)C/C=C/C(=O)Nc1cc2c(Nc3ccc(F)c(Cl)c3)ncnc2cc1O[C@H]1CCOC1 [Afatinib],52.5
17,COc1cc2c(Oc3ccc(NC(=O)C4(C(=O)Nc5ccc(F)cc5)CC4)cc3F)ccnc2cc1OCCCN1CCOCC1 + CN(C)C/C=C/C(=O)Nc1cc2c(Nc3ccc(F)c(Cl)c3)ncnc2cc1O[C@H]1CCOC1 [Afatinib],37.7
